Data from the supplement of paper PMC11001985.

Compound: C#CCNC(=O)CCSSCCC(=O)NCCc1ccc(C=O)c(C=O)c1
Assay: lysine labeling ratio R10:1 (500 µM / 50 µM probe), SILAC-ABPP in living cells; higher = lower intrinsic lysine reactivity toward the probe, active = 2 or less
Conditions: HeLa; probe concentrations 500 vs 50 µM
Method in brief: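 Living SILAC light and heavy HeLa cells in PBS at room temperature were treated with an alkyne-tagged, disulfide-linked lysine probe at 50 µM or 500 µM, with forward and reverse label swaps. The mixed lysates were clicked to biotin-azide, digested with trypsin, captured on neutravidin, released with DTT, alkylated and run by LC-MS/MS on a TIMS-TOF Pro. R for each lysine is the filtered median high-probe/low-probe MS1 peptide ratio, taken again as the median over forward and reverse replicates. Any value above 20 is set to 20.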

UniProt Q15149, sequence (Q15149 whole entry): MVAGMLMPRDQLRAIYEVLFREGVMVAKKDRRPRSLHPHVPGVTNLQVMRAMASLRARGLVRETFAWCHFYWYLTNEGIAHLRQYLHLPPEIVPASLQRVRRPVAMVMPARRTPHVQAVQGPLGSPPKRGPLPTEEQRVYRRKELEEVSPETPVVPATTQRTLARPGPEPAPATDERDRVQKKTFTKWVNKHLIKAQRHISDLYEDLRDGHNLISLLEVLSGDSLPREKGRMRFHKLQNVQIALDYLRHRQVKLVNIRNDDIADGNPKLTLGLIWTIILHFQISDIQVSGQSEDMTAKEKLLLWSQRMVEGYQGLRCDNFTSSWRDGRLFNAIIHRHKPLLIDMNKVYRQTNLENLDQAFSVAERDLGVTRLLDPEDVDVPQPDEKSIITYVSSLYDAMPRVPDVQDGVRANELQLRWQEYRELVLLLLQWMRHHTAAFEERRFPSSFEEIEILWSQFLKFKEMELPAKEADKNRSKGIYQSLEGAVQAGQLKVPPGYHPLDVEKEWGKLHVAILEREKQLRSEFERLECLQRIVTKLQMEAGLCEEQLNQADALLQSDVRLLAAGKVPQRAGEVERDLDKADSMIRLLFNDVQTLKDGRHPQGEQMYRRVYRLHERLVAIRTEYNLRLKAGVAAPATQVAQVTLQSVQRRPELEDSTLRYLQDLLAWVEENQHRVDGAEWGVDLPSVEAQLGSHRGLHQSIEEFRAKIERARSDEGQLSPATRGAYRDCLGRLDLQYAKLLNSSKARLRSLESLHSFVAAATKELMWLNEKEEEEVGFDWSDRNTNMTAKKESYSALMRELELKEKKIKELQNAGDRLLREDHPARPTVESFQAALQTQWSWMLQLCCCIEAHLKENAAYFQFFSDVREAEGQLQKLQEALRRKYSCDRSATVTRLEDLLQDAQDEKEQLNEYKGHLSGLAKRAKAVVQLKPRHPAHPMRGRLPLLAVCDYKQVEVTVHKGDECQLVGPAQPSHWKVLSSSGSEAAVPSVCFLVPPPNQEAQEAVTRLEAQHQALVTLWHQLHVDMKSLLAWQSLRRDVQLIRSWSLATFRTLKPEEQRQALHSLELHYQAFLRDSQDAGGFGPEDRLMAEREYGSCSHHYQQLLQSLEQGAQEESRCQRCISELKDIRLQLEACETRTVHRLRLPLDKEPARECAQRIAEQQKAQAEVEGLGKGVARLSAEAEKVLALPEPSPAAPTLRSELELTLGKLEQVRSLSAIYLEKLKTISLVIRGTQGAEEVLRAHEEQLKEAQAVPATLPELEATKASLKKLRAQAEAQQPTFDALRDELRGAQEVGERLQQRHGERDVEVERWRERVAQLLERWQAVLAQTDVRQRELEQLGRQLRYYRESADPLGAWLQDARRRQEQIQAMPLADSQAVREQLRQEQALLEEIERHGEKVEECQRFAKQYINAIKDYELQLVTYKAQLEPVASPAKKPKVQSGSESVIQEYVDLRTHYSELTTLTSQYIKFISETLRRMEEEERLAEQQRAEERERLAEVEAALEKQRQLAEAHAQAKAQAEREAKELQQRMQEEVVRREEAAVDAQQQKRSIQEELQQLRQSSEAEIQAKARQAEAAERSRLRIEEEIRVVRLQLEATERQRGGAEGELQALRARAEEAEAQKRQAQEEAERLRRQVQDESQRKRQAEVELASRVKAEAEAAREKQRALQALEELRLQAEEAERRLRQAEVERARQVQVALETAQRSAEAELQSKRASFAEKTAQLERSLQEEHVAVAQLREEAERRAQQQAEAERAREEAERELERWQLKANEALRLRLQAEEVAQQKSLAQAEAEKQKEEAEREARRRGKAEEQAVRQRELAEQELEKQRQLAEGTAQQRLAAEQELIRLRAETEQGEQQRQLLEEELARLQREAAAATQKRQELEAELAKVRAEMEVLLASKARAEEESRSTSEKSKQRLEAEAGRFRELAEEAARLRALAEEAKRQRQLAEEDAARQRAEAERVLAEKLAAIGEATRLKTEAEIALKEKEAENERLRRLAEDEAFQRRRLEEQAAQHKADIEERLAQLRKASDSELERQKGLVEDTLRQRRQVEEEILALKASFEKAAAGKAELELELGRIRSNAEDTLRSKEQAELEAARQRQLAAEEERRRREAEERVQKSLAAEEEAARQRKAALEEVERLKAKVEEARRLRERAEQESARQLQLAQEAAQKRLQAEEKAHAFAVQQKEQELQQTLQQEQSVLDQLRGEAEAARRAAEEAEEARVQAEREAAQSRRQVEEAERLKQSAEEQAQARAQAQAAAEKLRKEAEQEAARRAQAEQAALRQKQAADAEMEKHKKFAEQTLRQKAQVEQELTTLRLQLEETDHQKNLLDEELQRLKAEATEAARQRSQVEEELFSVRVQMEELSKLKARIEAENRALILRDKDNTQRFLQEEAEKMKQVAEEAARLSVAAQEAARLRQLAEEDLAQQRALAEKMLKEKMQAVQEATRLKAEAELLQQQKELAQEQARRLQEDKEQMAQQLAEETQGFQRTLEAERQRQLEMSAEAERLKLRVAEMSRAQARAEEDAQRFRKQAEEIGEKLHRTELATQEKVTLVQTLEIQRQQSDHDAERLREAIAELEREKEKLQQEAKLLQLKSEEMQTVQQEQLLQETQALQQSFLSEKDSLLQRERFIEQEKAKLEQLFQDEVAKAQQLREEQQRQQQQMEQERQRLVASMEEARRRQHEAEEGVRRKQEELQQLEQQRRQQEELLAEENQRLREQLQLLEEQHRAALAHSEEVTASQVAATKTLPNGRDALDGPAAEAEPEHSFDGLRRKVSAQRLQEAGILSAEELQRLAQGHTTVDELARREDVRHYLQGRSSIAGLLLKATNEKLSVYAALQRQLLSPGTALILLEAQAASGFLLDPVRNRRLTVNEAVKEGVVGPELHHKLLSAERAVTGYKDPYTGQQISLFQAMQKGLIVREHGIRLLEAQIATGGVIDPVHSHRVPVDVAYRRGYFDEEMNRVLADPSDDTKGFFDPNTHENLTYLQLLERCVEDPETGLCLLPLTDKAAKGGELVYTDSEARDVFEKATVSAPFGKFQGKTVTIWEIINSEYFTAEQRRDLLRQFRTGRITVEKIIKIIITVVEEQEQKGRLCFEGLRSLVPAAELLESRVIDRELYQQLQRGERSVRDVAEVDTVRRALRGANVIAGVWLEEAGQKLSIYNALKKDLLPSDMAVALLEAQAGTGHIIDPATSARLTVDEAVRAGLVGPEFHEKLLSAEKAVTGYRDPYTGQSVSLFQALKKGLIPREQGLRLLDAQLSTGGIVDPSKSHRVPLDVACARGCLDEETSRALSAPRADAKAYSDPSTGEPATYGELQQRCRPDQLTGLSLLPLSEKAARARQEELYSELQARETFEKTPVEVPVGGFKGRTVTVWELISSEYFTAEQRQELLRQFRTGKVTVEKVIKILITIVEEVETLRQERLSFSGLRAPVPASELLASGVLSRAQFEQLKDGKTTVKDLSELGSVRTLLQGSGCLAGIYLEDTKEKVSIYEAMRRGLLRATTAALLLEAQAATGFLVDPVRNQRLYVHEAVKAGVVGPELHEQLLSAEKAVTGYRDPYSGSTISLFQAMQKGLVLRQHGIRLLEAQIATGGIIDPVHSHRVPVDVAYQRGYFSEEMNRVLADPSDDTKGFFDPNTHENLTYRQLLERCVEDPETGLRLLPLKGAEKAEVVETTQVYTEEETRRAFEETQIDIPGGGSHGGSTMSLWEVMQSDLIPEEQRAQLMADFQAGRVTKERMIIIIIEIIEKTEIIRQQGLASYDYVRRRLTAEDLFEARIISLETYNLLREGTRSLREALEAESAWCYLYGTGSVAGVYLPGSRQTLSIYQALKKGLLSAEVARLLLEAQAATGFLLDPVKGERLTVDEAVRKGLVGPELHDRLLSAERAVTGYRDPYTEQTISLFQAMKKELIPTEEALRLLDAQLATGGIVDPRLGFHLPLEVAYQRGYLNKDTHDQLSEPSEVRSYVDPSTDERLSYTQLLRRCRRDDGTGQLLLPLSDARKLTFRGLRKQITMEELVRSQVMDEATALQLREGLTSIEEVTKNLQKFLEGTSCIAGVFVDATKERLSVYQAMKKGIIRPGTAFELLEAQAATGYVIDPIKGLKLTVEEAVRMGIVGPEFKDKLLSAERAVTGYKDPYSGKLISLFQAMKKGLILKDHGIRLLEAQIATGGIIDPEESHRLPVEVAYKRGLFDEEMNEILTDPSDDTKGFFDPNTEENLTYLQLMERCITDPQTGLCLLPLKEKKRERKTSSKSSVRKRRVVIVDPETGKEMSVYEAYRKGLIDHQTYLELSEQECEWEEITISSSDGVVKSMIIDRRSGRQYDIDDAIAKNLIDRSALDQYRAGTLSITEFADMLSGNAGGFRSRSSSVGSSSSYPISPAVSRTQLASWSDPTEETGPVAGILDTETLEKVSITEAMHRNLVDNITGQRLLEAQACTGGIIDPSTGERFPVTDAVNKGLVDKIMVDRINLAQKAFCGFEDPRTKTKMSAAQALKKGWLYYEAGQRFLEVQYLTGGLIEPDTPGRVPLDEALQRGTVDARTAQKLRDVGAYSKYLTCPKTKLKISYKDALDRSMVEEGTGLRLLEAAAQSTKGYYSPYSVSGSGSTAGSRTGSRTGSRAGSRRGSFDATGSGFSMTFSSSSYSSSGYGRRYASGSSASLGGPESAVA
UniProt Q9NX63, sequence (Q9NX63 whole entry): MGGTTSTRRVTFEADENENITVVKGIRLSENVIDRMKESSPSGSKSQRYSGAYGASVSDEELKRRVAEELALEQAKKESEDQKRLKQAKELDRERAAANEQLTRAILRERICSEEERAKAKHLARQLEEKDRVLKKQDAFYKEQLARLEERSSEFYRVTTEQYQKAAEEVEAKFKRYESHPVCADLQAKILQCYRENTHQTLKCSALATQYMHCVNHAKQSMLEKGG
UniProt P21291, sequence (P21291 whole entry): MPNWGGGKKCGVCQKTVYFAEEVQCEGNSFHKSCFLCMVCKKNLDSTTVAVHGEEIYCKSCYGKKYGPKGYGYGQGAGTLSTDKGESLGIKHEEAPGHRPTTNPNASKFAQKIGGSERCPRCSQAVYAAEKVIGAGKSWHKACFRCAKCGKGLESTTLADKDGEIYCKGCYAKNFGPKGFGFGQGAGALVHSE

Target	lysine labeling ratio R10:1
UniProt Q15149 (lysine site: K1996)	3.69 (inactive)
LAMP1 (lysine site: K137) (UniProt P11279)	2.74 (inactive)
VIM (lysine site: K120) (UniProt P08670)	10 (inactive)
SFN (lysine site: K49) (UniProt P31947)	5.33 (inactive)
ITGA1 (lysine site: K711) (UniProt P56199)	3.16 (inactive)
UniProt P05787 (lysine site: K483)	2.46 (inactive)
UniProt Q16513 (lysine site: K690)	2.89 (inactive)
HSPG2 (lysine site: K1414) (UniProt P98160)	1.42 (active)
UniProt P02768 (lysine site: K438)	10 (inactive)
CHST14 (lysine site: K226) (UniProt Q8NCH0)	1.36 (active)
CHCHD3 (lysine site: K86) (UniProt Q9NX63)	0.99 (active)
NRP1 (lysine site: K509) (UniProt O14786)	5.12 (inactive)
CSRP1 (lysine site: K178) (UniProt P21291)	0.76 (active)
UniProt Q9NYQ6 (lysine site: K2118)	2.31 (inactive)
PTBP1 (lysine site: K271) (UniProt P26599)	2.72 (inactive)
UGDH (lysine site: K107) (UniProt O60701)	1.1 (active)
UniProt Q8IWU5 (lysine site: K443)	1.5 (active)
CYB5R3 (lysine site: K42) (UniProt P00387)	3.81 (inactive)
FSCN1 (lysine site: K43) (UniProt Q16658)	1.7 (active)
UniProt Q9BZM4 (lysine site: K158)	2.74 (inactive)

Target	lysine labeling ratio R10:1
UniProt Q16363 (lysine site: K1068)	2.52 (inactive)
RDX (lysine site: K371) (UniProt P35241)	1.33 (active)
UniProt O95084 (lysine site: K270)	2.67 (inactive)
SDC4 (lysine site: K105) (UniProt P31431)	3.81 (inactive)
LRP1 (lysine site: K646) (UniProt Q07954)	1.92 (active)
TKT (lysine site: K16) (UniProt P29401)	2.68 (inactive)
RPS19 (lysine site: K144) (UniProt P39019)	1.75 (active)
FRAS1 (lysine site: K549) (UniProt Q86XX4)	4.59 (inactive)
SPTAN1 (lysine site: K1750) (UniProt Q13813)	2.19 (inactive)
UniProt Q15149 (lysine site: K1055)	1.98 (active)
UniProt Q8WXI7 (lysine site: K13402)	5.02 (inactive)
PA2G4 (lysine site: K22) (UniProt Q9UQ80)	0.568 (active)
UniProt P62829 (lysine site: K75)	4.96 (inactive)
UniProt P62269 (lysine site: K47)	1.41 (active)
LAMB1 (lysine site: K1492) (UniProt P07942)	4.06 (inactive)
GANAB (lysine site: K191) (UniProt Q14697)	4.19 (inactive)
GDI2 (lysine site: K435) (UniProt P50395)	4.66 (inactive)
EGFR (lysine site: K500) (UniProt P00533)	12.8 (inactive)
FLNA (lysine site: K1372) (UniProt P21333)	2.93 (inactive)
HNRNPU (lysine site: K565) (UniProt Q00839)	3.39 (inactive)
